# FBW7 act: FBW7 E3 ligase activators, primary screen, biochemical, AlphaScreen, human; AlphaScreen FBW7–phospho-cyclin E peptide binding, activator screen; normalized activity (activation), % at 26.1 µM; hit rate 0.13% among 650,000; in the data active = normalized activity above about 1.9%;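 also: purified mutant Fbw7 with reduced substrate affinity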
# TEAD-YAP inh: TEAD-YAP interaction inhibition, primary screen, TEAD-YAP interaction inhibitor project, luminescence, HEK-TIYL cells; TEAD-Gal4/YAP UAS-luciferase luminescence; inhibition, % at 9.12 µM; hit rate 1.4% among 640,000; AID 1259422, 2018; in the data active = inhibition above about 32%;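 also: 0% = median of test compound wells and 100% = reference inhibitor wells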
# GPR151 ag: activators of human GPR151, primary screen, cell-based, PathHunter beta-arrestin, luminescence | PathHunter beta-arrestin GPR151 cells | activation, % at 11.2 µM | AID 1508602, 2020 | hit rate 1% among 650,000; in the data active = activation above about 4.9%;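 also: 0% = median of compound wells and 100% = cells with positive control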
# MITF inh: MITF inhibitors, primary screen, biochemical, AlphaScreen, human. hit rate 0.91% among 650,000. AlphaScreen MITF homodimerization, bead proximity signal. inhibition, % at 2.6 µM; in the data active = inhibition above about 50%;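 also: 0% = vehicle wells with protein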
# GPR151 conf act: GPR151 activators, triplicate retest, confirmation, cell-based, PathHunter beta-arrestin, luminescence. GPR151 PathHunter beta-arrestin cells, 90 min; % of EA-reagent control over plate median. shares compounds with GPR151 ag. 6,700 tested, under 10 active. activation, % at 11.2 µM;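 active = mean percent activation across replicates above the confirmation screen cutoff of 4.91%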
# GPR119 counter: GPR119 activators in beta-arrestin cells, counter-screen for GPR151 activator project, cell-based, PathHunter beta-arrestin, luminescence, triplicate | activation, % at 11.2 µM | 90 min; 0 = compound-well median, 100 = enzyme-acceptor control | shares compounds with GPR151 ag | AID 1508611, 2020 | hit rate 0.3% among 6,700;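 active = mean percent activation in the counterscreen above 29.09%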;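 also: counterscreen on off-target GPR119 to flag nonselective hits from the GPR151 activator screen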
# Target sequence (Q8TDV5 whole entry, looked up): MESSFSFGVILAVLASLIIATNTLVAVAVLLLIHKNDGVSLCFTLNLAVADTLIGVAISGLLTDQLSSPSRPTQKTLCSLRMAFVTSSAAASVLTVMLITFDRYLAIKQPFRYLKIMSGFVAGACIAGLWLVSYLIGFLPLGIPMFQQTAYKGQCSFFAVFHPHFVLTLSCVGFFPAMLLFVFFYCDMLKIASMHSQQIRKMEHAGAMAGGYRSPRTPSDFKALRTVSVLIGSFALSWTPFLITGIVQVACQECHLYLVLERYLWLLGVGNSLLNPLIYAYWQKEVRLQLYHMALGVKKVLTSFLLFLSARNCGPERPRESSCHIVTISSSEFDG
# Starred values were filed as active, the others as inactive; · = no result shown; ! = a repeat was not active. Sampled rows, rich in hits. Any-hit rate of the full collection: about 3.4%.
SMILES,FBW7 act,TEAD-YAP inh,GPR151 ag,MITF inh,GPR151 conf act,GPR119 counter
COc1cc(C(=O)/C=C/Nc2ccccc2C)cc(OC)c1OC,-0.1,-28.7,2.2,1.4,·,·
CCOc1ccccc1/C=N/Nc1ncnc2nc[nH]c12,-0.2,7.5,0.9,-2.0,·,·
Cc1ccc(-n2nnc(-c3nc(-c4ccc5c(c4)OCO5)no3)c2N)cc1,0.8,-12.9,-1.3,12.1,·,·
C=CCn1c(SCC(=O)/C(C#N)=C(\C)N)nnc1-c1ccoc1C,0.0,5.7,-0.7,-0.9,·,·
COc1ccccc1N1CCN(CCN2CCN(C)CC2)CC1,-0.1,-2.0,12.5*,4.8,0.2,-10.6
CCN(c1cccc(C)c1)S(=O)(=O)c1ccc(Sc2ccc(Br)cc2)c(C(=O)NCc2ccccc2Cl)c1,0.1,-5.1,-0.6,-4.7,·,·
Nc1nc(N2CCC(N3CCOCC3)CC2)nc2c1ncn2Cc1ccc(C(F)(F)F)cc1,0.0,-11.1,6.4*,-7.8,-0.5,-1.3
COc1ccc(CN(Cc2cc3cc(C)ccc3n3nnnc23)C(=O)c2ccncc2)cc1,0.5,-0.8,0.3,6.4,·,·
COc1cccc(CC2(CO)CCN(Cc3cccn3-c3ncccn3)CC2)c1,-0.3,4.7,12.1*,-9.4,-0.1,-2.4
Cc1cnc(Nc2ccncc2)cc1Nc1ccccc1C(N)=O,0.1,-0.7,-0.2,0.7,·,·
CC(C)Oc1ccc(CNC(=O)Cn2c(=O)oc3ccccc32)cc1,-0.1,-7.6,5.3*,-0.9,0.0,6.7
Cc1cnc(C)c(NC2CCCCNC2=O)n1 (configuration not stated),-0.1,11.5,8.0*,6.4,2.0,0.4
O=C(NCc1ccco1)C1CC(=O)N(c2ccc(F)cc2)C1 (configuration not stated),-0.2,0.1,-1.0,0.9,·,·
COC(=O)c1ccc(OCC(O)CN2CCN(c3ccccc3OC)CC2)cc1 (configuration not stated),0.1,19.7,10.7*,-7.9,0.3,1.7
COc1ccc2c(c1)OC(C)CN(CCC(C)O)C2 (configuration not stated),0.2,-3.6,-1.0,7.7,·,·
CC(=O)N(c1cccc2ccccc12)C1C=CS(=O)(=O)C1 (configuration not stated),0.2,-1.5,4.9*,-9.7,0.1,-7.3
O=C1NC(=S)N(c2ccccc2F)C(=O)/C1=C/N1CCc2ccccc21,-0.1,9.8,0.7,-2.9,·,·
CC(C)NC[C@H](O)COc1cccc2ccccc12,0.2,1.2,8.0*!,-17.8,1.7,4.6
O=C(Nn1c(-c2ccc(F)cc2)nc2ccccc2c1=O)c1cncc(Br)c1,0.7,0.3,5.5*,20.8,0.3,11.9
COc1cccc(NC(=O)c2cc(=O)c3ccccc3o2)c1,-0.3,-39.6,4.9*,1.3,0.1,1.0
COc1ccc(Cn2c(=O)[nH]c3c(C(N)=O)nc(C)nc32)cc1,-0.1,-7.1,0.1,-1.5,·,·
O=S(=O)(NCC1CCCO1)c1ccc(NS(=O)(=O)c2ccccc2)cc1 (configuration not stated),0.1,9.3,0.6,-3.2,·,·
Cc1[nH]c2ccccc2c1/C=N/NC(=O)c1cccnc1,0.0,-13.1,5.2*,1.4,-0.7,7.2
Cc1ccc2onc(CNC(=O)N3CCCCC3)c2c1,0.4,-9.6,7.0*,6.7,0.3,3.9
COc1cccc(C(=O)NNC(=O)C(=O)NC(C)C)c1,0.3,0.1,-0.2,10.1,·,·
SMILES,FBW7 act,TEAD-YAP inh,GPR151 ag,MITF inh,GPR151 conf act,GPR119 counter
COc1ccc(O)c(/C=N/NC(=O)c2cc([N+](=O)[O-])cc([N+](=O)[O-])c2)c1,0.4,-8.9,7.0*,19.7,-1.1,-9.9
Cc1ccc(S(=O)(=O)NC[C@@H]2CC3C=CC2C3)cc1 (some centres not stated),-0.1,1.0,-1.0,9.9,·,·
CC(=O)c1ccc(NC(=O)NNC(=O)c2cc(Br)ccc2Cl)cc1,-0.1,5.6,0.5,18.7,·,·
CCOc1ccc(C)cc1S(=O)(=O)n1cnc2ccccc21,0.0,46.0*,5.8*,3.1,-0.5,-3.5
O=C(NNC(=O)c1sc2ccccc2c1Cl)c1ccccc1F,0.1,-38.3,-1.7,-13.6,·,·
CCCCNc1nc(SCC(=O)Nc2nccs2)nc2ccccc12,-0.2,15.0,-0.4,8.0,·,·
CC(C)CN1CCN(C(=O)c2cc(C(C)C)[nH]n2)CCC1=O,-0.1,11.7,-0.5,5.5,·,·
CCOC(=O)N1CCN(c2cc(N3CCN(C)CC3)c(F)cc2[N+](=O)[O-])CC1,0.5,5.0,8.3*,18.8,-0.4,-2.2
CCOC(=O)CN1C(=O)SC(Nc2ccccc2)C1=O (configuration not stated),-0.2,2.8,7.8*,3.0,0.3,8.1
O=C(NC(=S)Nc1ccc(Cl)cn1)c1cccc(I)c1,0.0,2.2,0.8,3.1,·,·
COc1ccc(N/C(=N\c2nc(C)cc(C)n2)NC(=O)c2ccc(F)cc2)cc1,-0.3,-2.0,0.6,11.5,·,·
Cc1ccc(NC(=O)C(=O)N/N=C/c2ccc([N+](=O)[O-])cc2)cc1C,0.1,-17.8,14.8*,-18.0,0.5,13.7
COc1ccc(C(=O)N2CCN(Cc3ccc(OC)c(OC)c3)CC2)cc1,-0.4,-5.6,-1.6,24.5,·,·
Cc1nc(CNc2nncc(-c3ccc(Cl)cc3)n2)cs1,-0.1,-24.3,9.4*,-0.1,-0.6,2.5
CC(NC(=O)C(=O)N/N=C/c1ccncc1)c1ccccc1 (configuration not stated),-0.2,-5.2,0.1,0.4,·,·
Cc1cc(N2CCN(c3ncccn3)CC2)nc2ccc(NC(=O)Cc3cccs3)cc12,0.2,13.5,5.1*,-7.2,0.7,-7.9
O=C(NC1(C(F)(F)F)Oc2ccccc2O1)C(F)(F)F,-0.1,-0.5,6.2*,7.2,0.7,-10.3

# Screening data: PubChem, The Scripps Research Institute Molecular Screening Center
